PubChem BioAssay
Activity calls are given as the source filed them. Unless noted, the rule behind the calls is not given here.

Assays:
[1] = system: Wnt5a (protein binding on small-molecule microarray); test: small molecules binding Wnt5a protein – biophysical, small-molecule microarray, 635/667 nm fluorescence, primary screen (AID 1142); conditions: 635 nm fluorescence, higher = more signal;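 note: fluorescence read at 667 nm with signal to noise per printed feature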
[2] = ATP-based viability of Huh7 replicon cells – cell-based, CellTiter-Glo luminescence, basal, 48 h, cytotoxicity control for HCV replication inhibitor project, primary screen (AID 1143); conditions: higher = more signal, called active from +8 up or from −8 down;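 note: Huh7 hepatoma cells carrying a hepatitis C replication reporter with no stimulus; test concentration not given here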
[3] = Pseudomonas biofilm growth suppression – PAO1 strain, BacTiter-Glo luminescence, LB-PBS, primary screen (AID 1144); conditions: P. aeruginosa PAO1 biofilm, 12 h, higher = more signal
[4] = basal CRE-LacZ reporter activity in PC12 – cell-based, unstimulated, primary screen (AID 1145); conditions: no forskolin, luminescence, 4.5 h, higher = more signal, called active from +8 up or from −8 down
[5] = forskolin-driven CRE-LacZ activity in PC12 – cell-based, CRE-LacZ reporter, forskolin-stimulated, primary screen (AID 1146); conditions: luminescence, 4.5 h, higher = more signal, called active from +8 up or from −8 down;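 note: PC12 cells with 6xCRE LacZ reporter stimulated by forskolin 10 µM; beta-galactosidase reporter signal reflecting CREB driven transcription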
[6] = target: Streptavidin (Streptomyces avidinii) (UniProt P22629); test: compounds binding control protein streptavidin – biophysical, small-molecule microarray, 635/667 nm fluorescence, artefact control for SMM compound annotation, primary screen (AID 1147); conditions: higher = more signal;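 note: signal reflects streptavidin binding to arrayed compounds as a control protein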
[7] = probe aInhba binding on compound microarray – biochemical, small-molecule microarray, 635/667 nm fluorescence, primary screen (AID 1148); conditions: higher = more signal;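 note: score merges 667nm spot fluorescence with signal-to-noise for antibody binding to printed compounds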
Torsin-1A (Homo sapiens) [8] = target: Torsin-1A (Homo sapiens) (UniProt O14656); test: TOR1A wild-type binding on microarray – cell lysate, small-molecule microarray, lysate, 635/667 nm, primary screen (AID 1149); conditions: COS7 hTOR1A-WT lysate, 635 nm fluorescence, higher = more signal
Torsin-1A (Homo sapiens) [9] = target: Torsin-1A (Homo sapiens) (UniProt O14656); test: torsin A mutant lysate binding on microarrays – cell lysate, small-molecule microarray, COS7 lysate, 635/667 nm fluorescence, primary screen (AID 1150); conditions: COS7 hTOR1A mutant lysate, 635 nm fluorescence, higher = more signal;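 note: score pools 667 nm emission and signal to noise measuring lysate protein binding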
[10] = system: Sonic hedgehog protein (Shh); test: Sonic hedgehog microarray binding compounds – biochemical, small-molecule microarray, 635/667 nm fluorescence, primary screen (AID 1151); conditions: 635 nm fluorescence, higher = more signal;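 note: Shh protein binding to compounds spotted on small-molecule microarray slides; score combines spot fluorescence intensity with signal-to-noise across triplicate slides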
[11] = optical density shifts of acrAB sulA E. coli – strain DRC41, OD650, 48 h, E. coli filamentation inducer project, primary screen (AID 1152); conditions: higher = more signal, called active from +8 up or from −8 down;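 note: E. coli MC1000 strain DRC41 lacking acrAB efflux pump and sulA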
[12] = probe aLefty1 binding on compound microarray – biochemical, small-molecule microarray, 635/667 nm fluorescence, primary screen (AID 1153); conditions: higher = more signal;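 note: score merges spot fluorescence with signal-to-noise ratio from the scanned slide images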
[13] = plasmodial surface anion channel blockers, osmotic lysis – cell-based, P. falciparum Indochina, OD700, 1 h, primary screen (AID 1154); conditions: P. falciparum Indochina infected RBC osmotic lysis, higher = more signal, called active from +8 up or from −8 down
[14] = plasmodial surface anion channel blockers, osmotic lysis – cell-based, P. falciparum Indochina, OD700, 2 h, primary screen (AID 1155);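 note: lysis reports solute entry through the parasite surface anion channel PSAC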; conditions: P. falciparum Indochina infected erythrocytes, higher = more signal, called active from +8 up or from −8 down
[15] = changes in parasitized red cell lysis, either direction – P. falciparum Indochina, OD700, 3 h, PSAC antagonist project, primary screen (AID 1156); conditions: P. falciparum-infected erythrocytes, osmotic lysis, higher = more signal, called active from +8 up or from −8 down
[16] = plasmodial surface anion channel blockers, osmotic lysis – cell-based, P. falciparum Indochina, OD700, 18 h, primary screen (AID 1157); conditions: P. falciparum Indochina infected erythrocytes, osmotic lysis OD700, 18 h; higher = more signal, called active from +8 up or from −8 down
[17] = S6 kinase pathway phospho-S6 level changes – cell-based, A549, cytoblot, luminescence, serum-stimulated, primary screen (AID 1158); conditions: 5 h, higher = more signal;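 note: serum-stimulated A549 lung adenocarcinoma cells; signal is phosphorylated S6 detected by cytoblot immunostaining with HRP secondary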
[18] = target: NADPH oxidase 2 (Homo sapiens) (UniProt P04839); test: compounds shifting NOX2 Amplex Red fluorescence – cell-based, HEK293-NOX2, PMA-stimulated, NOX inhibitor project, primary screen (AID 1159); conditions: 45 min, higher = more signal, called active from +8 up or from −8 down; note: test concentration not given here
[19] = target: NADPH oxidase 4 (Homo sapiens) (UniProt Q9NPH5); test: compounds shifting NOX4 Amplex Red fluorescence – cell-based, HEK293-NOX4, tetracycline-induced, NOX inhibitor project, primary screen (AID 1160); conditions: HEK293-NOX4, Amplex Red H2O2 fluorescence, 45 min; higher = more signal, called active from +8 up or from −8 down
[20] = target: NADPH oxidase 5 (Homo sapiens) (UniProt Q96PH1); test: compounds shifting NOX5 Amplex Red fluorescence – cell-based, HEK293-NOX5, NOX inhibitor project, primary screen (AID 1161); conditions: HEK293-NOX5, ionomycin, 45 min, higher = more signal
Chain of NADPH oxidase 5 (Homo sapiens) (Q96PH1 whole entry, looked up): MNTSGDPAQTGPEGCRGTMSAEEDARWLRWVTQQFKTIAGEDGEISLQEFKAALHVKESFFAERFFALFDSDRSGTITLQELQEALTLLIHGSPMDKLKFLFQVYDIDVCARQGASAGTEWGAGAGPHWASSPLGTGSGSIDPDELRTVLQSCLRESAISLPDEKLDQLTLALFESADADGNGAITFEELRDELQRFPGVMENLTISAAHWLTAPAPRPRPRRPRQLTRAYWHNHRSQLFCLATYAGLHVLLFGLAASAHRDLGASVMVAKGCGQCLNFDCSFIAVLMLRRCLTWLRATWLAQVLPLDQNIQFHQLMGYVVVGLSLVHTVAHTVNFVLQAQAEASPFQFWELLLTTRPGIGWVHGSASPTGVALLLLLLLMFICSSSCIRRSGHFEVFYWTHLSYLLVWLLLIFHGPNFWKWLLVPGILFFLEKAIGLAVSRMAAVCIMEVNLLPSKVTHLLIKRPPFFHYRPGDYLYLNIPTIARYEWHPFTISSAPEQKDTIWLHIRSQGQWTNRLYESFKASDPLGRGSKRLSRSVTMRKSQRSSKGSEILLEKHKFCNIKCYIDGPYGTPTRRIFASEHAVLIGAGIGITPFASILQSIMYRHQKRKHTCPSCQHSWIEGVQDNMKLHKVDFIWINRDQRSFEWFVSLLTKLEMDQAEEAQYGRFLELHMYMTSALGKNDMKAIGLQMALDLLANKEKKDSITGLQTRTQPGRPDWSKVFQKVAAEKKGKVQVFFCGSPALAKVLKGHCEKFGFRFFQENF

Chain of Torsin-1A (Homo sapiens) (O14656 whole entry, looked up): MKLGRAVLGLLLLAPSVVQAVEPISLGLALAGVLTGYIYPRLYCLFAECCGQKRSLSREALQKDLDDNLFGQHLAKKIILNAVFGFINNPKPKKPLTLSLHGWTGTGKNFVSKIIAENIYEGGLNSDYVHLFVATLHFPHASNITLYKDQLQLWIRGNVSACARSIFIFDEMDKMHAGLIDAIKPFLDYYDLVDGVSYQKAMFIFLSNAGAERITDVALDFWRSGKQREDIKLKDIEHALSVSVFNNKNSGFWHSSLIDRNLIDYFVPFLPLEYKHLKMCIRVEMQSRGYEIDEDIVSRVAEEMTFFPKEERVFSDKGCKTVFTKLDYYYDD
Chain of NADPH oxidase 4 (Homo sapiens) (Q9NPH5 whole entry, looked up): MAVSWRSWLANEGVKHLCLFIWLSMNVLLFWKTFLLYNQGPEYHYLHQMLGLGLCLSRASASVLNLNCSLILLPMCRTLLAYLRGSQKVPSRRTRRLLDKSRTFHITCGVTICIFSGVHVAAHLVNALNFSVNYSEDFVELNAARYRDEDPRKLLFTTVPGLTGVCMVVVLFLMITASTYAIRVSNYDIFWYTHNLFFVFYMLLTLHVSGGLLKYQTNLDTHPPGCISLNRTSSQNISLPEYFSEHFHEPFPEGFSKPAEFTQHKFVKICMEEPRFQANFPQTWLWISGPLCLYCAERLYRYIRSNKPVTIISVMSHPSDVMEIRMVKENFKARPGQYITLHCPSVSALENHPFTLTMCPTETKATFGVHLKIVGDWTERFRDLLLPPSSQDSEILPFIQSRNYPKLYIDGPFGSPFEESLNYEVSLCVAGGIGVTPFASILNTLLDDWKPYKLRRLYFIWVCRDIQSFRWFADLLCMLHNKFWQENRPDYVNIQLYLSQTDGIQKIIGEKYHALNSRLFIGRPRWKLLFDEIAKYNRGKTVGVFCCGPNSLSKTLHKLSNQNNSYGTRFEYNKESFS
Chain of NADPH oxidase 2 (Homo sapiens) (P04839 whole entry, looked up): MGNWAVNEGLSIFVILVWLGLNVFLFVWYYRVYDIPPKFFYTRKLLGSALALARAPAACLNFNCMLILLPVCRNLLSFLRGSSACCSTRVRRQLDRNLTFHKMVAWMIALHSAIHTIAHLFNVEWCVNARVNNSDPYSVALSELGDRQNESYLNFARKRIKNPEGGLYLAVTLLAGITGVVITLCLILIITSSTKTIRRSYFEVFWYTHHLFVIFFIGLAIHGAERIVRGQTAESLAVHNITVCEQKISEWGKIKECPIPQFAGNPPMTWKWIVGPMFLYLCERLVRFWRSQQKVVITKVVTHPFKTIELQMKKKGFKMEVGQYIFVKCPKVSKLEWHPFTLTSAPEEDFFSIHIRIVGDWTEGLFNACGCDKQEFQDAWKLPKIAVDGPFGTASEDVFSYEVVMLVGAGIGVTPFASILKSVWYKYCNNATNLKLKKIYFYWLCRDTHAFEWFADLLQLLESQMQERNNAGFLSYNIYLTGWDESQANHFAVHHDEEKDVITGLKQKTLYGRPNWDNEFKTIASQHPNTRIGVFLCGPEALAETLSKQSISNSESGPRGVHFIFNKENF
Chain of Streptavidin (Streptomyces avidinii) (P22629 whole entry, looked up): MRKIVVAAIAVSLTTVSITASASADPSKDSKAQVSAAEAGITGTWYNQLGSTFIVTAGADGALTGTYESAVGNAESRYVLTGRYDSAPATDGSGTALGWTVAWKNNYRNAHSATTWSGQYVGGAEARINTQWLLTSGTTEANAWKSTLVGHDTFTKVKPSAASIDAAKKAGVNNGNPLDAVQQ

Row | SMILES | composite z-score [1] | z-score [2] | z-score [3] | z-score [4] | z-score [5] | composite z-score [6] | composite z-score [7] | composite z-score (Torsin-1A (Homo sapiens) [8]) | composite z-score (Torsin-1A (Homo sapiens) [9]) | composite z-score [10] | z-score [11] | composite z-score [12] | z-score [13] | z-score [14] | z-score [15] | z-score [16] | z-score [17] | z-score [18] | z-score [19] | z-score [20]
1 | C=C(CCCC)/C(=C/C[C@H](OC(C)=O)c1cccc(OCCO)c1)c1cnc2ccccc2c1 | 0.0596 | -0.717 (inactive) | 0.768 (inactive) | 7.36 (inactive) | -0.134 (inactive) | 0.247 | -0.208 | -0.268 | -0.348 | 0.477 | 0.186 (inactive) | -0.193 | 23.7 (active) | 6.09 (inactive) | 1.94 (inactive) | 1.34 (inactive) | -0.33 | -0.532 (inactive) | -0.294 (inactive) | -1.76
2 | CCCC=C(CCC)[C@@H](NC(=O)OCC(C)C)c1ccc(C(=O)OC)cc1 | -0.0326 | -1.07 (inactive) | 0.3 (inactive) | -1.72 (inactive) | 0.291 (inactive) | 0.153 | -0.154 | 0.841 | 0.104 | 0.23 | -0.531 (inactive) | 0.506 | -1.17 (inactive) | -0.781 (inactive) | -1.07 (inactive) | -1.47 (inactive) | 1.31 | 0.115 (inactive) | 1.89 (inactive) | 1.97
3 | COc1ccc(C(=O)Nc2cccc(CN3C(=O)[C@]4(O[C@H](CC(=O)N5Cc6ccccc6C[C@H]5CO)[C@@H]([Si](C)(C)c5ccc(OC)cc5)[C@@H]4C)c4ccccc43)c2)cc1 | 0.711 | -3.89 (inactive) | 0.269 (inactive) | -1.07 (inactive) | -0.442 (inactive) | -0.266 | 0.114 | 0.671 | 0.701 | 2.19 | 1.66 (inactive) | 0.423 | 4.02 (inactive) | 1.49 (inactive) | 0.887 (inactive) | 1.04 (inactive) | 0.568 | 0.0795 (inactive) | 0.701 (inactive) | 2.01
4 | [N-]=[N+]=Nc1ccccc1[C@H]1OC(c2ccc(OCCCO)cc2)=N[C@@]1(Cc1ccccc1)C(=O)NCC(O)CO (stereo not given in full) | 0.96 | -2.87 (inactive) | -0.48 (inactive) | -1.49 (inactive) | -1.2 (inactive) | 0.211 | 0.121 | 0.36 | 0.807 | -1.32 | 0.348 (inactive) | 0.425 | 33.6 (active) | 30.4 (active) | 0.849 (inactive) | 8.56 (active) | -0.0737 | -0.455 (inactive) | 1.67 (inactive) | 1.31
5 | C=CCC(OC(C)=O)[C@@H]1[C@@H](N(Cc2cccc3ccccc23)C(=O)c2ccc(-c3ccccc3)cc2)c2cc(OCCCO)ccc2N1C(=O)Cc1ccc2ccccc2c1 (stereo not given in full) | -0.0281 | -0.182 (inactive) | 0.0777 (inactive) | -0.141 (inactive) | 0.0677 (inactive) | 0.911 | 0.0108 | -0.175 | -0.337 | 0.068 | -0.662 (inactive) | -0.0164 | 0.36 (inactive) | 0.35 (inactive) | -0.428 (inactive) | 0.309 (inactive) | -0.242 | -1.49 (inactive) | 1.15 (inactive) | 0.311
6 | C=CCOC(=O)[C@@H]1[C@H]2C(=O)O[C@H](c3ccccc3)[C@H](c3ccccc3)N2[C@H](c2ccc(OCCOC(=O)[C@H]3C[C@H]4C(=O)N[C@@H](CCCCN(C)C)C(=O)N4[C@H]3c3ccc(O)cc3)cc2)[C@@]12C(=O)Nc1ccc(I)cc12 | 0.374 | -1.29 (inactive) | -0.852 (inactive) | -0.118 (inactive) | 2.13 (inactive) | 0.433 | 0.0895 | 1.18 | 0.9 | 1.98 | -1.09 (inactive) | 0.0313 | -0.202 (inactive) | 0.422 (inactive) | 3.69 (inactive) | -0.116 (inactive) | -1.34 | 1.6 (inactive) | 0.182 (inactive) | 0.946
7 | C=CCN1Cc2ccccc2[C@H]2OC(c3ccc(OCCCO)cc3)=N[C@@]2(CCS(=O)(=O)c2ccccc2)C1=O | 1.07 | -2.3 (inactive) | 0.477 (inactive) | 1.44 (inactive) | -1.27 (inactive) | 0.22 | 0.275 | 0.695 | 1.26 | 1.28 | -0.028 (inactive) | 0.607 | 30.4 (active) | 27.2 (active) | 1.47 (inactive) | 6 (inactive) | -0.272 | -0.697 (inactive) | 1.93 (inactive) | 0.119
8 | CCCN1C(=O)[C@]2(CCC(=O)OC(C)(C)C)N=C(c3ccc(OCCCO)cc3)O[C@@H]2c2ccccc21 | 0.456 | -4.35 (inactive) | -0.543 (inactive) | 0.512 (inactive) | -1.44 (inactive) | -0.374 | 0.173 | 1.51 | 0.111 | 1.7 | 0.239 (inactive) | 0.26 | 34.1 (active) | 36.8 (active) | 2.57 (inactive) | 8.76 (active) | -0.0347 | -3.07 (inactive) | -0.483 (inactive) | -1.51
9 | COc1ccc(C(O)C2C=CC3C(=O)N(c4ccccc4)C(=O)C3N2Nc2ccc([N+](=O)[O-])cc2)c2ccccc12 (stereo not given) | 0.328 | -0.8 (inactive) | -0.557 (inactive) | -0.228 (inactive) | -0.838 (inactive) | 1.86 | 0.12 | 0.771 | 0.163 | 0.0892 | -1.31 (inactive) | 0.364 | 9.23 (active) | 2.13 (inactive) | 0.722 (inactive) | 1.12 (inactive) | -0.446 | -0.273 (inactive) | -0.96 (inactive) | -1.55
